From the supplement of paper PMC7556523
Values without a mark were called inactive.

Each molecule was assayed on Sporothrix brasiliensis CBS 133006 (assay: growth inhibition relative to untreated control; higher = more growth inhibition (more antifungal activity), active = 80 or more; extreme values may be limits of the assay). Details: 1 µM; 48 h.
Summary of the method: (§1)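 Library compounds at a final 1 μM were incubated with yeast-form cells of the reference isolates (1 x 10^5 CFU/ml) for 48 h at 35°C in 5% CO2. Growth was judged by inverted light microscopy and measured spectrophotometrically in quadruplicate runs. Values give percent growth inhibition relative to untreated cells.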

Q: For O=C(c1ccc(F)cc1)N(CCNc1ccccc1)c1ccccc1, which growth inhibition is on record?
A: Its growth inhibition is 16.5%.

Q: With Nc1ncc(Br)cc1-c1nc2cc(Cl)cnc2[nH]1 as the molecule, how does the growth inhibition read?
A: The growth inhibition was 12%.

Q: O=C(N[C@H](Cc1ccccc1)C(=O)Nc1ccccc1N1CCOCC1)c1cccs1 was tested. Which growth inhibition did it give?
A: Its growth inhibition is 7%.

Q: For CC1CCCN(C(=O)C(C)Nc2cc(Cl)ccc2N2CCOCC2)C1 (stereo unspecified), which growth inhibition is on record?
A: The growth inhibition was 11.5%.

Q: COc1nc2ccc(Br)cc2cc1[C@@H](c1ccccc1)[C@@](O)(CCN(C)C)c1cccc2ccccc12 was tested. Which growth inhibition did it give?
A: Its growth inhibition is 21.5%.

Q: COc1ccc(Cl)cc1NC(=O)CN(C)C(=O)c1cnn(-c2ccccc2)n1 was tested. Which growth inhibition did it give?
A: Its growth inhibition is 14.5%.

Q: With c1ccc(-c2nc(NC3CCCCC3)cc(C3CC3)n2)nc1 as the molecule, how does the growth inhibition read?
A: The growth inhibition was 16.8%.

Q: CC(=O)N(CCN(C(=O)c1ccc(F)cc1)c1ccccc1)c1ccccc1 was tested. Which growth inhibition did it give?
A: The growth inhibition was 13%.

The molecules below were run on Sporothrix schenckii ATCC 32286 in the same assay as above. Details: 1 µM; 48 h.
Summary of the method: as §1

Q: Which growth inhibition does the source give for OC[C@H]1O[C@@H](n2c3ccc(Cl)cc3c3c(-c4cc5ccccc5o4)ncnc32)C(O)[C@H]1O (stereo partly specified) here?
A: Its growth inhibition is 18.8%.

Q: With Nc1nc2cc(-c3cncc(Oc4ccc(F)cc4)c3)ccc2[nH]1 as the molecule, how does the growth inhibition read?
A: Its growth inhibition is 18.5%.

Q: How did the growth inhibition turn out when COc1ccc(C2CC(c3cccs3)=NN2C(=O)c2ccco2)cc1OC (stereo unspecified) was run?
A: The growth inhibition was 18.8%.

Q: For O=C(Nc1ccnc(-c2cccnc2)n1)c1cc(C(F)(F)F)cc(C(F)(F)F)c1, which growth inhibition is on record?
A: The growth inhibition was 0%.

Q: For O=C(NCCc1c[nH]c2ccccc12)c1cc2ccccc2oc1=O, which growth inhibition is on record?
A: Its growth inhibition is 4.5%.

Q: CNc1snc(C)c1C(=O)NCCOc1ccc(OC)cc1 was tested. Which growth inhibition did it give?
A: Its growth inhibition is 7.5%.

Q: CN1CCN(S(=O)(=O)c2ccc(-c3ccc4c(Nc5ccc6nn[nH]c6c5)ccnc4c3)cc2)CC1 was tested. Which growth inhibition did it give?
A: The growth inhibition was 7.5%.

Q: How did the growth inhibition turn out when Cc1cc(NC(=O)c2ccc(Oc3ccc(Cl)cc3O)o2)no1 was run?
A: Its growth inhibition is 2.75%.

Q: How did the growth inhibition turn out when COc1cc(C2=NCCN2)cc2cc(-c3ccc(C4=NCCN4)cc3)oc12 was run?
A: The growth inhibition was 4.25%.

Q: Which growth inhibition does the source give for Cc1cc2nc(NC(=O)C(C)(C)C)nc(Cl)c2n1Cc1ccc(Cl)cc1 here?
A: The growth inhibition was 2.5%.

Q: With Cc1nn2c(O)c3c(nc2c1-c1ccc(F)cc1)CCCC3 as the molecule, how does the growth inhibition read?
A: The growth inhibition was 6.5%.

Q: For Cc1nn2c(=O)c3c([nH]c2c1-c1ccc(Cl)cc1)CCCC3, which growth inhibition is on record?
A: The growth inhibition was 15.8%.

Q: How did the growth inhibition turn out when COc1ccc(-c2cncc3ccc(C(=O)NCCCn4ccnc4)nc23)cc1 was run?
A: The growth inhibition was 16.5%.

Q: With CC(=O)Nc1ccc(NC(=O)c2cc(-c3cc(Cl)ccc3O)n[nH]2)cc1 as the molecule, how does the growth inhibition read?
A: Its growth inhibition is 0%.

Q: For CC(C)(C(=O)Nc1ccc(F)cc1)n1cc(-c2ccccc2F)cn1, which growth inhibition is on record?
A: The growth inhibition was 11%.

Q: How did the growth inhibition turn out when CNC(=O)c1nn(C)c2c1C(C)(C)Cc1cnc(Nc3ccc(N4CCN(C)CC4)cc3)nc1-2 was run?
A: The growth inhibition was 1.25%.

Q: For Cc1[nH]c2ccccc2c1C(c1cccs1)N1CCN(C)CC1 (stereo unspecified), which growth inhibition is on record?
A: Its growth inhibition is 15.2%.

Q: Which growth inhibition does the source give for CCCn1nnc(NC(=O)COc2ccc(C3CCCCC3)cc2)n1 here?
A: The growth inhibition was 0.5%.

Q: How did the growth inhibition turn out when CC1CS(=O)(=O)CCN1/N=C/c1ccc([N+](=O)[O-])o1 (stereo unspecified) was run?
A: The growth inhibition was 7%.

Q: For COC(=O)c1c(NC(=O)c2c(F)c(F)c(F)c(F)c2F)sc2c1CCCCC2, which growth inhibition is on record?
A: The growth inhibition was 0.75%.

Q: COc1cccn2c(C(=O)N3CCCCC3)c(C(F)(F)F)nc12 was tested. Which growth inhibition did it give?
A: Its growth inhibition is 5%.

Q: Which growth inhibition does the source give for CCOC(=O)c1c(NC(=O)c2c(F)c(F)c(F)c(F)c2F)sc(C(N)=O)c1C here?
A: Its growth inhibition is 0%.

Q: With COc1ccccc1CNC(=O)c1cc(C2CC2)nc2c1cnn2C(C)C as the molecule, how does the growth inhibition read?
A: The growth inhibition was 0%.

Q: How did the growth inhibition turn out when Cc1ccc2oc(-c3cc(NC(=O)Cc4ccccc4)ccc3Cl)nc2c1 was run?
A: Its growth inhibition is 11.2%.

Q: Which growth inhibition does the source give for COc1ccc(Nc2ccccc2NC(=O)c2ccc(O)nc2)cc1 here?
A: Its growth inhibition is 4.25%.

Q: How did the growth inhibition turn out when CCc1ccc([C@@H]2C[C@H](C(F)(F)F)n3ncc(C(=O)NCc4ccc(OC)cc4)c3N2)cc1 was run?
A: Its growth inhibition is 12.2%.

Q: O=C(NCc1ccco1)N1CCN(Cc2ccc(Cl)s2)CC1 was tested. Which growth inhibition did it give?
A: The growth inhibition was 0.25%.

Q: For CCN(CC)C(=O)N1CCN(C)CC1, which growth inhibition is on record?
A: The growth inhibition was 1%.

Q: For COc1ccc(C2=NCCN2)cc1-c1cn(-c2cccc(C3=NCCN3)c2)nn1, which growth inhibition is on record?
A: Its growth inhibition is 3%.

Q: For Cc1[nH]c2cc(F)cc(F)c2c(=O)c1-c1ccc(Oc2ccc(OC(F)(F)F)cc2)cc1, which growth inhibition is on record?
A: The growth inhibition was 9.5%.

Q: With O=C(c1ccc(F)cc1)N(CCNc1ccccc1)c1ccccc1 as the molecule, how does the growth inhibition read?
A: Its growth inhibition is 12.2%.

Q: How did the growth inhibition turn out when Nc1ncc(Br)cc1-c1nc2cc(Cl)cnc2[nH]1 was run?
A: The growth inhibition was 19.2%.

Q: O=C(N[C@H](Cc1ccccc1)C(=O)Nc1ccccc1N1CCOCC1)c1cccs1 was tested. Which growth inhibition did it give?
A: The growth inhibition was 7.25%.

Q: Which growth inhibition does the source give for CC1CCCN(C(=O)C(C)Nc2cc(Cl)ccc2N2CCOCC2)C1 (stereo unspecified) here?
A: Its growth inhibition is 0.5%.

Q: COc1nc2ccc(Br)cc2cc1[C@@H](c1ccccc1)[C@@](O)(CCN(C)C)c1cccc2ccccc12 was tested. Which growth inhibition did it give?
A: The growth inhibition was 17.8%.

Q: COc1ccc(Cl)cc1NC(=O)CN(C)C(=O)c1cnn(-c2ccccc2)n1 was tested. Which growth inhibition did it give?
A: Its growth inhibition is 15.2%.

Q: For c1ccc(-c2nc(NC3CCCCC3)cc(C3CC3)n2)nc1, which growth inhibition is on record?
A: Its growth inhibition is 38.2%.

Q: How did the growth inhibition turn out when CC(=O)N(CCN(C(=O)c1ccc(F)cc1)c1ccccc1)c1ccccc1 was run?
A: The growth inhibition was 0%.
